Giardia FBPA inh: inhibitors of Giardia lamblia fructose-1,6-bisphosphate aldolase | Potency, µM (top dose mostly 59.6 µM), for the others: top-dose activity, negative = inhibition, hits mostly inhibitors | actives 0.71% (n = 290,000) | purified Giardia FBPA | A8B2U2 | AID 2451; note: nearly all actives have a fitted effect of over 55% in size
Target sequence (A8B2U2 whole entry, looked up): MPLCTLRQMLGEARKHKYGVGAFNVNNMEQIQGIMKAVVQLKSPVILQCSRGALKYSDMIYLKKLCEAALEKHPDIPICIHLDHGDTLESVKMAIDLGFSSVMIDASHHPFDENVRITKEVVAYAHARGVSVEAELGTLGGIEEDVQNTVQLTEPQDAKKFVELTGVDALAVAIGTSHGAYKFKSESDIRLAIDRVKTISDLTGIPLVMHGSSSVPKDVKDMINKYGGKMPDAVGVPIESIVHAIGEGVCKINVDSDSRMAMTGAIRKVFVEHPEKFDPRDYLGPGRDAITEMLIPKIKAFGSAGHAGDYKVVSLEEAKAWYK
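Giardia FBPA (40 nM reagent) was preincubated 10 min at RT with compound (up to 57.5 uM final), then substrate plus GAPDH/TPI/NAD/arsenate coupling system with diaphorase/resazurin was added; resorufin fluorescence (525/598 nm) was read after 20 min.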
Cruzain inh Det: cruzain (T. cruzi) inhibition with detergent; P25779; purified cruzain, Z-FR-AMC fluorescence, 0.01% Triton; Potency, µM, for inactives: max response, negative = inhibition, actives largely listed as inhibitors; actives 0.43% (n = 200,000);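 note: plate controls were neutral wells for no effect and buffer without enzyme for full effect; nearly all actives have a fitted effect of over 40% in size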
Target sequence (P25779 123-467 limits assumed): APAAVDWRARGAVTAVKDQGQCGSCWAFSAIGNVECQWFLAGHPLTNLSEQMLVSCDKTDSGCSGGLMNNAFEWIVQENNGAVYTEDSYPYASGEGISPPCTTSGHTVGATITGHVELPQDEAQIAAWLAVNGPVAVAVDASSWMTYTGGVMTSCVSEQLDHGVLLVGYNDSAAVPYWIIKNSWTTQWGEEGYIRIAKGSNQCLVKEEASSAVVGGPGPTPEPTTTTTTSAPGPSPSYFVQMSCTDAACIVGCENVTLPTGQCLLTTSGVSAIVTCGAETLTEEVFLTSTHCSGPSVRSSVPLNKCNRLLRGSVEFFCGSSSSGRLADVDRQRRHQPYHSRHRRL
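Purified cruzain (1.5 nM final) was preincubated with compounds for 15 min at room temperature in 100 mM sodium acetate pH 5.5, 5 mM DTT, 0.01% Triton X-100. Reaction started with 2 uM Z-FR-AMC; AMC fluorescence change over 60 s gave activity.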
Cruzain noTriton: inhibitors of Trypanosoma cruzi cruzain without detergent. actives 2.3% (n = 200,000). Potency, µM, for inactives: max response, negative = inhibition, most hits filed as inhibitors. P25779. purified cruzain, Z-FR-AMC fluorescence, no detergent;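 note: plate controls were enzyme without inhibitor for no effect and buffer without enzyme for full effect; nearly all actives have a fitted effect of over 40% in size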
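Detergent-free condition (0.00005% Triton X-100) in acetate buffer pH 5.5 with DTT. 1.5 nM enzyme and compound were pre-mixed 15 min, then 2 uM Z-FR-AMC substrate added; reaction progress from fluorescence change between first and third reads (60 s).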
* marks the source's active call; other numbers are inactive results; u = inconclusive; x = not tested or not shown; [ ] = dose if it differs, or a comment. This is one part of a sample in which hits are shown more often than they occur. Calls come from the whole dose curve; as a rule, active = well fitted curve in the direction sought with a large enough effect; inconclusive = small, poorly fitted or top-dose-only effect, or another doubt; inactive = no such curve, though single readings can be large; an effect the other way counts as inactive or inconclusive. Unless noted, % is set by controls: 0 for no effect and ±100 for the full control effect; potency is the fitted concentration of half-maximal effect.

SMILES	Giardia FBPA inh	Cruzain inh Det	Cruzain noTriton
CC(C)CCN1CCc2nc(-c3ccccc3)c3c(c2C1)COC(C)C3 (stereo not given)	-13%[12.9 µM]	x	x
Cc1ccc(N2CC(c3nnc(NC(=O)c4ccco4)s3)CC2=O)cc1Cl (stereo not given)	x	-2%	-5%
CC(C)C[C@H](NC(=O)[C@H](Cc1cnc[nH]1)NC(=O)[C@@H](N)Cc1cnc[nH]1)C(=O)NCC(=O)NCC(=O)N[C@@H](C)C(=O)N[C@@H](CCCCN)C(=O)N[C@@H](CCC(N)=O)C(=O)N[C@@H](C)C(=O)NCC(=O)N[C@@H](CC(=O)O)C(=O)N[C@H](C(=O)O)C(C)C	-19%	x	x
Cc1ccc2nc(/C(C#N)=C/c3cccc(Br)c3)[nH]c2c1	x	-2%	20µM*
Cc1ccc(/C=C2/CCc3c([nH]c4ccccc34)C2=O)cc1	5%	6%	32µM*
N#CCCN/N=C(/Cc1nc2ccccc2[nH]1)c1ccc(Cl)cc1	-8%	-1%	25µM*
CC(=O)N/N=C(\C)c1ccc2c(c1)OCCO2	3%	x	x
CCc1ccccc1NC(=S)NNC(=O)c1ccccc1Cl	4%	x	x
COc1cccc([C@@H]2Oc3ccc(Br)cc3[C@H](O)[C@H]2O)c1	-1%	4%	-20%
Cn1c(=O)c2[nH]c(CCC(=O)O)nc2n(C)c1=O	x	3%	3%
O=C(c1cc2sccc2n1Cc1ccccc1)N1CCN(c2nc3ccccc3s2)CC1	2%	-4%	7.9µM*
COc1ccccc1Nc1nc(-c2sc(NC(=O)c3cccc(Cl)c3)nc2C)cs1	-10%	11%	7.9µM*
Cc1ccc(C(=O)NCC(=O)OCC(=O)NC2CCS(=O)(=O)C2)cc1C (stereo not given)	3%	16µM*	25µM*
O=C(N/N=C/c1ccccc1C(=O)O)C(=O)N1CCCCC1	1%	x	x
CCC(C)C(=O)Nc1nc(C)c(-c2csc(Nc3ccc(Cl)cc3)n2)s1 (stereo not given)	-7%	0%	4µM*
CCCC(=O)Oc1c(Sc2ccc(Cl)cc2)c(C)nn1-c1ccccc1	x	-4%	2%
CC(C)COc1ccc(C(=O)Nc2scc(-c3ccc(Cl)cc3Cl)c2C(N)=O)cc1	x	-18%	10µM*
Cc1cc(/C=C2/C(=N)N3C(c4ccccc4)=CSC3=NC2=O)c(C)n1-c1ccccc1	-5%	1%	4µM*
Cc1cc(NC(=O)c2ccccc2)n(-c2nc3ccccc3[nH]2)n1	-22%	x	x
O=S(=O)(Cc1ccccc1)N1CCn2c(nc3ccccc32)C1	-2%	2%	-20%
Cc1cc(=O)oc2c(CN3CCN(C)CC3)c(O)c(Cl)cc12	-19%	-22%	u
O=C(Nc1ccc(CN2CCOCC2)cc1)c1ccc(Br)o1	-2%	x	x
NC(=S)N/N=C/c1coc2cc(Br)ccc2c1=O	1%	x	x
CC(C)/C=C1\CCc2c([nH]c3ccccc23)C1=O	-3%	x	x
CN(Cc1ccc(F)cc1)S(=O)(=O)c1nnc(NC(=O)c2ccccc2)s1	u	-1%	u
SMILES	Giardia FBPA inh	Cruzain inh Det	Cruzain noTriton
COC(=O)CN1C(=O)CSc2ccc(S(=O)(=O)Nc3ccc(C)c(Cl)c3)cc21	x	-12%	-4%
Cc1cccc(C)c1NC1=NC2(CCCCC2)N=C(N)N1	-12%	2%	4%
O=C(CSc1nc2cc(C(=O)NC3CCCC3)ccc2c(=O)n1CC1CCCO1)c1cccc(Cl)c1 (stereo not given)	x	-22%	-26%
CC(=O)c1cc(-c2ccccc2)n(CCC(=O)Nc2ccc(C(C)C)cc2)c1C	x	-9%	-5%
COc1cccc(N2CCN(CC(=O)NC(=O)NCc3ccco3)CC2)c1	-8%	x	x
CCOC(=O)c1c(C)oc2nc(C)nc(N3CCN(c4cccc(C(F)(F)F)c4)CC3)c12	x	-1%	-14%
O=C(O)C[C@H]1NCc2cc3ccccc3nc21	x	2%	-19%
COc1ccc(C)cc1NC(=O)CSc1ncc2c(n1)-c1ccc(Cl)cc1N(Cc1ccccc1)S2(=O)=O	x	-2%	3.2µM*
O=C(Nc1ccc2nc(-c3ccco3)c(-c3ccco3)nc2c1)N1CCN(c2ccccn2)CC1	u	14µM*	2.5µM*
O=C(c1cccnc1)N1CCN(Cc2cccc(F)c2)CC1	u	-2%	-17%
O=C(Cn1c(=O)n(Cc2ccco2)c(=O)c2sc3ccccc3c21)Nc1ccc(F)cc1F	x	-4%	-2%
Cc1ccc(S(=O)(=O)Nc2ccc(S(=O)(=O)N3CCCC3)cc2)cc1	12%	-2%	0%
Cc1cc(C)nc(N/N=C/c2cccc(Cl)c2)n1	-18%	x	x
COC(=O)CNC(=O)C1CCN(C(=O)OCc2ccccc2)CC1	1%	-5%	-1%
O=C(Cn1c(C(=O)N2CCc3ccccc3C2)cc2sccc21)c1ccccc1	-1%	-7%	25µM*
CCc1ccc(C(=O)COC(=O)CNC(=O)CNC(=O)Cc2ccccc2)cc1	7%	3%	-12%
Fc1ccc(NC(=S)N/N=C/c2cccc(Br)c2)c(F)c1	0%	-5%	25µM*
O=C(NCc1ccccc1Cl)C(=O)NCC(c1cccs1)S(=O)(=O)c1ccccc1 (stereo not given)	x	-7%	-15%
O=C(O)/C=C\C=C/c1ccc2c(c1)OCO2	x	0%	-3%
CCOc1ccc(N2C(=O)C3C(C2=O)C3(c2ccccc2)c2ccccc2)cc1 (stereo not given)	-4%	-5%	-10%
COc1cccc(OCc2nc3c4cnn(-c5ccccc5)c4ncn3n2)c1	0%	8%	25µM*
CC1Cc2ccccc2N1c1nc(C2CC2)nc2c1nnn2Cc1ccccc1 (stereo not given)	-1%	-17%	20µM*
Cc1cccc(C(=O)N=c2c(C#N)cc3c(=O)n4cccc(C)c4nc3n2Cc2ccco2)c1	-22%	8.9µM*	16µM*
C=CCc1cccc(/C=N/NC(=O)CN2CCN(Cc3ccccc3)CC2)c1O	13%	x	x
Nc1ncnc(Nc2cc(Cl)cc(Cl)c2)c1[N+](=O)[O-]	4%	0%	u
SMILES	Giardia FBPA inh	Cruzain inh Det	Cruzain noTriton
COc1ccc(S(=O)(=O)N2CCN(c3ccc(Cl)c(Cl)c3)CC2)c2ccccc12	x	-1%	7.9µM*
O=C(Cc1ccc(Cl)cc1)Nc1ccc(C(=O)N2CCOCC2)cc1	0%	x	x
CC/C=C1/OC(=O)c2ccccc21	x	6%	0%
Clc1cccc(/C=N\Nc2nccs2)c1	-1%	25µM*	16µM*
CC(=O)O[C@H]1CC[C@H]2[C@@H]3CCC4=C[C@@H](C5SCCS5)[C@H](OC(C)=O)C[C@]4(C)[C@H]3CC[C@@]12C	x	-3%	-8%
O=[N+]([O-])c1ccc(S(=O)(=O)NCc2nc3cccnc3n2Cc2ccccc2Cl)cc1	x	-2%	-10%
CN1CCN(C(=O)c2ccc(C3SCC(=O)N3Cc3ccco3)cc2)CC1 (stereo not given)	5%	3%	-5%
CCOC(=O)c1cc2c(=O)n3cccc(C)c3nc2n(Cc2ccco2)c1=NC(=O)c1cccnc1	u	-9%	u
